Laboratory results from PubChem BioAssay (NCATS).
Values joined by “and” are separate entries in the source; they are usually repeats but may differ in a detail not shown here. Identical values can stand only once. Records with an inconclusive call do not appear. Active and inactive are the calls of the source. The call rests on the fitted dose curve; in most records, active means well fitted curve in the direction sought with a large enough effect; inconclusive means small, poorly fitted or top-dose-only effect, or another doubt; inactive means no such curve, though single readings can be large; an effect the other way counts as inactive or inconclusive.

Tests used:
[1] = target: Cytochrome P450 3A7 (Homo sapiens) (UniProt P24462); assay: Cytochrome P450 family 3 subfamily A member 7 (CYP3A7) small molecule antagonists: luciferase biochemical qHTS assay (AID 1963596); further: on the % scale 0 is the no-effect control and ±100 the full control effect; nearly all actives have a fitted effect of over 40% in size
Sequence of Cytochrome P450 3A7 (Homo sapiens) (P24462 whole entry, looked up): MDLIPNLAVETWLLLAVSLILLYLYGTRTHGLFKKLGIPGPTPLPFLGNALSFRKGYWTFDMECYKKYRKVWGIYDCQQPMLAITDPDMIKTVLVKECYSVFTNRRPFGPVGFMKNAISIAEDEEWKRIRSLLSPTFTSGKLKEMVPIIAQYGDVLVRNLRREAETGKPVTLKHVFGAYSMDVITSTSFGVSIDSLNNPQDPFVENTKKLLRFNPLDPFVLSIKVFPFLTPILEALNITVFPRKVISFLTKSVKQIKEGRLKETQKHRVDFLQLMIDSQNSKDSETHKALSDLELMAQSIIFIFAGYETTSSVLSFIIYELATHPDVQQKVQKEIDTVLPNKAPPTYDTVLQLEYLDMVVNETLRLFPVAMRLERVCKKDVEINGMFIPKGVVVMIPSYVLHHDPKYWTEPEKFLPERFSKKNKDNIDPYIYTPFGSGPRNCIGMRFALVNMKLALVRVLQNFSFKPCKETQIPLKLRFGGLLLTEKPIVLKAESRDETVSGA
Procedure, shortened: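 Enzyme-substrate mix + cpd (DMSO), 10 min RT; + NADPH regen system, 1 h RT; + luciferin detection reagent, 20 min RT; luminescence read. Proluciferin substrate, P450-Glo format, 1536-well qHTS.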

[2] = Viability qHTS for spleen associated tyrosine kinase inhibitor (SYKi) naive MV4-11 cells (AID 1963823); further: nearly all actives have a fitted effect of over 40% in size; further: potency means the concentration at half of the fitted maximal effect
Procedure, shortened: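 Viability of MV4-11 AML cells lacking prior SYK inhibitor exposure is scored by CellTiter-Glo luminescence following 72 hr compound incubation at 37 C, 5% CO2, seeded at 500 cells per well.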

[3] = Viability qHTS for spleen associated tyrosine kinase inhibitor (SYKi) drug resistant MV4-11 cells (AID 1963824); further: nearly all actives have a fitted effect of over 35% in size; further: potency means the concentration at half of the fitted maximal effect
Procedure, shortened: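 SYK-inhibitor-resistant MV4-11 AML cells were seeded at 500 per well onto compound and cultured 72 hours (37 °C, 5% CO2). CellTiter-Glo was then added, and after 10 min at room temperature, luminescence gave viability.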

[4] = Cellular viability qHTS for adrenocortical cancer (ACC) cell line SW-13 (AID 1963989); settings: SW-13 ACC cells viability, CellTiter-Glo, 48 h; activity (max response): active compounds read low; further: nearly all actives have a fitted effect of over 65% in size; further: potency means the concentration at half of the fitted maximal effect;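 on activity (max response): cells grown in serum-free medium with ITS supplement; on the % scale 0 is the no-effect control and ±100 the full control effect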
Procedure, shortened: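 Compound titrations (up to 46 uM final, in DMSO) were applied to SW-13 cells for 48 h at 37C/5% CO2. Reading used CellTiter-Glo after 20 min at room temperature; fitted curves yielded IC50 and efficacy.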

[5] = Cellular viability qHTS for adrenocortical cancer (ACC) cell line NCI-H295R (AID 1963990); further: nearly all actives have a fitted effect of over 60% in size; further: potency means the concentration at half of the fitted maximal effect
Procedure, shortened: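 Readout: CellTiter-Glo luminescence, 20 min RT. Exposure: 48 h, 37C/5% CO2. Cells: NCI-H295R, ITS-DMEM serum-free. Range: up to 46 uM. Analysis: 4PL fit, IC50 plus efficacy.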

CCN1CCC[C@H]1CNC(=O)c1cc(S(N)(=O)=O)ccc1OC
inactive: Potency [1] | Potency [2] | Potency [3] | activity (max response) [4] 6.63% | Potency [5]

CCC(=O)Nc1ccc(O)cc1
inactive: Potency [1] | Potency [2] | Potency [3] | activity (max response) [4] 0.747% | Potency [5]

CC(O)CN(CCN(CC(C)O)CC(C)O)CC(C)O (stereo not given)
inactive: Potency [1] | Potency [2] | Potency [3] | activity (max response) [4] 5.94% | Potency [5]

CCCCCCCCCCCCCCCCO
inactive: Potency [1] | Potency [2] | Potency [3] | activity (max response) [4] 10.1% | Potency [5]

Cc1coc2ccccc2c1=O
inactive: Potency [1] | Potency [2] | Potency [3] | activity (max response) [4] 19.3% | Potency [5]

CN1Cc2cc(C(=O)N3CCC(C4CCNCC4)CC3)ccc2NC(CC(=O)O)C1=O (stereo not given)
inactive: Potency [1] | Potency [2] | Potency [3] | activity (max response) [4] 10.5% | Potency [5]

O=C(Cn1ccnc1[N+](=O)[O-])NCCO
inactive: Potency [1] | Potency [2] | Potency [3] | activity (max response) [4] 10.4% | Potency [5]

O=C(O)Cn1cnnn1
inactive: Potency [1] | Potency [2] | Potency [3] | activity (max response) [4] 12.6% | Potency [5]

O=C(N[C@H]1CCC[C@H](CO)C1)C1CCN(c2nc3cc(Cl)c(-c4ccc(Cl)cc4)cc3o2)CC1
inactive: Potency [1] | activity (max response) [4] -10.9%
active: Potency [2] 16.6 µM | Potency [3] 16.6 µM | Potency [5] 12.6 µM

CCCC(=O)Nc1ccc(OCC(O)CNC(C)C)c(C(C)=O)c1 (stereo not given)
inactive: Potency [1] | Potency [2] | Potency [3] | activity (max response) [4] 0.0374% | Potency [5]

O=S(=O)(O)NC1CCCCC1
inactive: Potency [1] | Potency [2] | Potency [3] | activity (max response) [4] 6.85% | Potency [5]

Cc1ccc(C(=O)c2ccc(CC(=O)O)n2C)cc1
inactive: Potency [1] | Potency [2] | Potency [3] | activity (max response) [4] 4.18% | Potency [5]

COc1cc(S(N)(=O)=O)cc(C(=O)O)c1OC
inactive: Potency [1] | Potency [2] | Potency [3] | activity (max response) [4] 10.1% | Potency [5]

CCNC(=O)/C=C/c1cccc(Br)c1
inactive: Potency [1] | Potency [2] | Potency [3] | activity (max response) [4] -10.3% | Potency [5]

Nc1ncnc2c1C(=O)N(c1ccc(C3CCC(CC(=O)O)CC3)cc1)CCO2 (stereo not given)
inactive: Potency [1] | Potency [2] | Potency [3] | activity (max response) [4] 10.6% | Potency [5]

CC(=O)OCC(=O)Nc1cc(C#N)cc(NC(=O)COC(C)=O)c1Cl
inactive: Potency [1] | Potency [2] | Potency [3] | activity (max response) [4] -0.531% | Potency [5]

CNC(=O)c1c(I)c(NC(C)=O)c(I)c(C(=O)O)c1I
inactive: Potency [1] | Potency [2] | Potency [3] | activity (max response) [4] 10% | Potency [5]

O=[N+]([O-])c1cncn1CCN1CCOCC1
inactive: Potency [1] | Potency [2] | Potency [3] | activity (max response) [4] 13.4% and -13.9% | Potency [5]

Cc1c(C)c2c(c(C)c1OC(=O)c1cccnc1)CC[C@@](C)(CCC[C@H](C)CCC[C@H](C)CCCC(C)C)O2
inactive: Potency [1] | Potency [2] | Potency [3] | activity (max response) [4] -0.414% | Potency [5]

CCCN1CCN(c2ccc(C(=O)NC3(C(=O)NCC#N)CCCCC3)cc2)CC1
inactive: Potency [1] | Potency [2] | Potency [3] | activity (max response) [4] -11.1% | Potency [5]

COc1cc(N2CCC(N3CCN(C)CC3)CC2)ccc1Nc1ncnc(Nc2ccccc2S(=O)(=O)C(C)C)n1
active: Potency [2] 1.16 µM and 1.32 µM | Potency [3] 2.06 µM and 2.63 µM | Potency [4] 11.2 µM | Potency [5] 8.91 µM
inactive: Potency [1]

CCN(CC)CCNC(=O)COc1ccc(Cl)cc1
inactive: Potency [1] | Potency [2] | Potency [3] | activity (max response) [4] 6.48% | Potency [5]

Cc1cc(C)cc(NC(=O)Cc2ccc(OC(C)(C)C(=O)O)cc2)c1
inactive: Potency [1] | Potency [2] | Potency [3] | activity (max response) [4] 8.53% | Potency [5]

Cc1cc2c(cc1CC(=O)c1sccc1S(=O)(=O)Nc1onc(C)c1Cl)OCO2
inactive: Potency [1] | Potency [2] | Potency [3] | activity (max response) [4] 2.25% and -17.1% | Potency [5]

Cc1cc2c(cc1S(N)(=O)=O)S(=O)(=O)CCC2
inactive: Potency [1] | Potency [2] | Potency [3] | activity (max response) [4] 12.2% | Potency [5]

Cc1ncc(COP(=O)(O)O)c(C=O)c1O
inactive: Potency [1] | Potency [2] | Potency [3] | activity (max response) [4] 7.84% | Potency [5]

O=C1NS(=O)(=O)c2ccccc21
inactive: Potency [1] | Potency [2] | Potency [3] | activity (max response) [4] 0.607% | Potency [5]

CCN(CC)C(=O)Nc1ccc(OCC(O)CNC(C)(C)C)c(C(C)=O)c1 (stereo not given)
inactive: Potency [1] | Potency [2] | Potency [3] | activity (max response) [4] 12% | Potency [5]
